Laboratory results from PubChem BioAssay (Tox21).
Where “and” joins values, the source holds several entries; their conditions need not be identical. Identical values can stand only once. Records with an inconclusive call do not appear. More than one record can exist for a structure, and the calls need not agree. Calls of active or inactive are those of the source. Unless noted, calls follow the shape of the dose curve; as a rule, active = well fitted curve in the direction sought with a large enough effect in the repeat runs; inconclusive = weak or mixed curves; inactive = no such curve, though single readings can be large; an effect the other way counts as inactive or inconclusive.

How the values were obtained:
[1] = qHTS assay to identify small molecule agonists of the hypoxia (HIF-1) signaling pathway - cell viability counter screen (AID 1224844; calls by dose curve; also: nearly all actives have a fitted effect of over 50% in size)
Method in brief: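 Cytotoxicity measured by CellTiter-Glo ATP luminescence in the wells also read for beta-lactamase signal. Cells were HRE-bla ME-180 (2,000/well, 0.5% dialyzed FBS), exposed to compounds for 17 h at 37C.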

[2] = qHTS assay to identify small molecule agonists of H2AX (AID 1224845; active = well fitted activation curve with a large enough effect in the signal ratio in the repeat runs, not every such curve was filed as active; the % refers to the signal ratio)
Method in brief: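 Wild-type CHO-K1 cells, plated overnight, exposed 3hr at 37C to 15 concentrations (0.76% DMSO final). Lysed, then HTRF anti-pH2AX (S139) cryptate and anti-H2AX-d2 antibodies, 24 hr room temperature; 665/620 nm emission read.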

[3] = qHTS assay to identify small molecule agonists of the hypoxia (HIF-1) signaling pathway (AID 1224846; active = well fitted activation curve with a large enough effect in the signal ratio in the repeat runs, not every such curve was filed as active; the % refers to the signal ratio)
Method in brief: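 Compounds added to ME-180 cells carrying hypoxia-response-element beta-lactamase reporter (0.5% dialyzed FBS, 5 h preplating), 17 h at 37C; agonist activity detected by CCF4-AM B/G FRET read-out.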

[4] = qHTS assay to identify small molecule agonists of H2AX - cell viability counter screen (AID 1224847; calls by dose curve; also: top concentration of the series differs between compounds; nearly all actives have a fitted effect of over 30% in size)
Method in brief: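 Compounds tested at 15 concentrations were incubated 3 hr at 37C with wild-type CHO-K1 cells; cellular ATP-based luminescence (CellTiter-Glo) indicated viability.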

[5] = qHTS RealTime-Glo MT Cell Viability Assay in HepG2 cells - 24 hour (AID 1224867); also: nearly all actives have a fitted effect of over 50% in size
Method in brief: (§1)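 Real-time, nonlytic viability: 600 HepG2 cells/well mixed with NanoLuc enzyme plus prosubstrate; 5 h settle, compound (DMSO) added by pintool; luminescence monitored over 40 h at 37 C.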

[6] = A CellTox Green Cytotoxicity Assay to monitor cytotoxicity in HEK293 cells - 0 hour (AID 1224869); also: nearly all actives have a fitted effect of over 50% in size
Method in brief: (§2)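 Fluorescence from a DNA-binding dye excluded by viable cells was measured repeatedly in the same HEK293 wells (600 cells/well) during continuous compound exposure at 37 C. Each assay gives one read point: 0, 8, 16, 24, 32 or 40 h.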

[7] = qHTS RealTime-Glo MT Cell Viability Assay in HepG2 cells - 40 hour (AID 1224870); also: nearly all actives have a fitted effect of over 50% in size; also: potency is read from the fitted curve at half-maximal effect
Method in brief: (§3)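 HepG2 cells (600/well) mixed with RealTime-Glo MT reagent, settled 5 h at 37 C/5% CO2 before compound addition. Nonlytic NanoLuc luminescence from viable-cell prosubstrate reduction read repeatedly during 40 h treatment at 37 C.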

[8] = A CellTox Green Cytotoxicity Assay to monitor cytotoxicity in HEK293 cells - 40 hour (AID 1224871); also: nearly all actives have a fitted effect of over 45% in size; also: potency is read from the fitted curve at half-maximal effect
Method in brief: as §2

[9] = qHTS RealTime-Glo MT Cell Viability Assay in HEK293 cells - 16 hour (AID 1224872)
Method in brief: (§4)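 Cells + reagent dispensed (600 cells/well, HEK293) → 5 h at 37 C/5% CO2 → 23 nL compound in DMSO pinned → 40 h at 37 C → luminescence read at 0, 8, 16, 24, 32, 40 h.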

[10] = qHTS RealTime-Glo MT Cell Viability Assay in HepG2 cells - 8 hour (AID 1224873); also: nearly all actives have a fitted effect of over 55% in size
Method in brief: as §3

[11] = qHTS RealTime-Glo MT Cell Viability Assay in HEK293 cells - 40 hour (AID 1224874); conditions: RealTime-Glo luminescence; max response: stronger effect = lower value; also: nearly all actives have a fitted effect of over 50% in size; also: potency is read from the fitted curve at half-maximal effect
Method in brief: (§5)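 Luminescence, which tracks viable cell number through reduction of the prosubstrate to a NanoLuc substrate, was read over continuous 37 C culture. Cells (600/well) were premixed with reagent and rested 5 h before 23 nL of compound in DMSO was pinned.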

[12] = A CellTox Green Cytotoxicity Assay to monitor cytotoxicity in HEK293 cells - 24 hour (AID 1224875); also: nearly all actives have a fitted effect of over 45% in size
Method in brief: as §2

[13] = A CellTox Green Cytotoxicity Assay to monitor cytotoxicity in HepG2 cells - 16 hour (AID 1224876); also: nearly all actives have a fitted effect of over 45% in size
Method in brief: (§6)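 Real-time cytotoxicity: fluorescence of a cell-impermeant cyanine dye binding DNA of dead HepG2 cells, measured repeatedly (0–40 h) during compound exposure at 37 C. Cells seeded 600/well with reagent, dosed after 5 h.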

[14] = qHTS RealTime-Glo MT Cell Viability Assay in HepG2 cells - 32 hour (AID 1224877); also: nearly all actives have a fitted effect of over 55% in size
Method in brief: as §1

[15] = A CellTox Green Cytotoxicity Assay to monitor cytotoxicity in HepG2 cells - 24 hour (AID 1224878); also: nearly all actives have a fitted effect of over 45% in size
Method in brief: as §6

[16] = A CellTox Green Cytotoxicity Assay to monitor cytotoxicity in HepG2 cells - 40 hour (AID 1224879); also: nearly all actives have a fitted effect of over 40% in size; also: potency is read from the fitted curve at half-maximal effect
Method in brief: as §6

[17] = qHTS RealTime-Glo MT Cell Viability Assay in HEK293 cells - 32 hour (AID 1224868); also: nearly all actives have a fitted effect of over 50% in size; also: potency is read from the fitted curve at half-maximal effect; as to activity change, negative = cytotoxic: top concentration of the series differs between compounds
Method in brief: as §4

[18] = qHTS RealTime-Glo MT Cell Viability Assay in HEK293 cells - 0 hour (AID 1224880)
Method in brief: as §5

[19] = qHTS assay to identify small molecule antagonists of the estrogen related receptor (ERR) signaling pathway from Tox21 library (AID 1224848); also: nearly all actives have a fitted effect of over 50% in size
Method in brief: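 Compounds dissolved in DMSO are pin-transferred onto ERR reporter cells (2,000 per well) that have settled for 6 h at 37 C. Plates then incubate 18 h at 37 C before ONE-Glo luciferase reagent and a luminescence read 30 min later.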

[20] = qHTS assay to identify small molecule agonists of the estrogen related receptor (ERR) signaling pathway from Tox21 library (AID 1224849; calls by dose curve; also: nearly all actives have a fitted effect of over 15% in size); conditions: ERR reporter cell line, ONE-Glo luciferase, 18 h
Method in brief: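 Luminescent agonist read-out (One-Glo, 30-minute room-temperature incubation) following 18-hour compound treatment at 37 C of the ERR cell line, which had been plated 6 hours before dosing.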
% is scaled to controls: 0 for no effect and ±100 for the full control effect.

COC(=O)CC(=O)OC
inactive: Potency [1] | Potency [2] | outcome [3] | Potency [4] | Potency [5] | Potency [6] | Potency [7] | Potency [8] | Potency [9] | Potency [10] | max response [11] 2.65% and 1% | Potency [12] | Potency [13] | Potency [14] | Potency [15] | Potency [16]

COc1ccc2nc(N)sc2c1
inactive: Potency [1] | Potency [2] | outcome [3] | Potency [4] | Potency [5] | Potency [6] | Potency [7] | Potency [8] | Potency [9] | Potency [10] | max response [11] 7.94% | Potency [12] | Potency [13] | Potency [14] | Potency [15] | Potency [16] | Potency [18]
inactive and 2.19 µM (active): Potency [17]

C=CCOC(=O)C(=C)C
inactive: Potency [1] | Potency [2] | outcome [3] | Potency [4] | Potency [19] | activity change, positive = activation ([20]; at 92.4 µM (top of the series)) -1.6% and 1.74% | Potency [5] | Potency [17] | Potency [6] | Potency [7] | Potency [8] | Potency [9] | max response [11] 2.76% and 2.11% | Potency [12] | Potency [13] | Potency [14] | Potency [15] | Potency [16]

C=C[Si](OCCOC)(OCCOC)OCCOC
inactive: Potency [1] | Potency [2] | outcome [3] | Potency [4] | Potency [5] | Potency [17] | Potency [6] | Potency [7] | Potency [8] | Potency [9] | max response [11] 5.17% and 4.57% | Potency [12] | Potency [13] | Potency [14] | Potency [16] | Potency [18]

CN1CCOCC1
inactive: Potency [1] | Potency [2] | outcome [3] | Potency [4] | Potency [19] | activity change, positive = activation ([20]; at 92.4 µM (top of the series)) -10.1% and 3.72% | Potency [5] | Potency [6] | Potency [7] | Potency [8] | Potency [9] | Potency [10] | max response [11] 8.86% and 4.46% | Potency [12] | Potency [13] | Potency [14] | Potency [15] | Potency [16] | Potency [18]

O=[Se](O)O
inactive: Potency [1] | Potency [2] | outcome [3] | Potency [4] | activity change, negative = cytotoxicity [5] -0.447% [at 15.8 µM] | Potency [6] | activity change, negative = cytotoxic [7] 2.31% [at 15.8 µM] | cytotoxicity increase [8] -7.57% [at 15.8 µM] | Potency [9] | Potency [10] | Potency [12] | Potency [13] | activity change, negative = cytotoxic [14] -0.276% [at 15.8 µM] | cytotoxicity [15] 4.65% [at 15.8 µM] | cytotoxicity increase [16] 15.7% [at 15.8 µM] | Potency [18]
active: Potency [17] 19.5 µM | Potency [7] 21.9 µM | Potency [8] 30.9 µM | Potency [11] 17.4 µM | Potency [16] 24.6 µM

CC(C)=CCO
inactive: Potency [1] | Potency [2] | outcome [3] | Potency [4] | Potency [19] | activity change, positive = activation ([20]; at 92.4 µM (top of the series)) -0.501% | Potency [5] | Potency [6] | Potency [7] | Potency [8] | Potency [9] | Potency [10] | max response [11] 4.01% and 0.683% | Potency [12] | Potency [13] | Potency [14] | Potency [15] | Potency [16] | Potency [18]

CC(=O)[C@H]1CC[C@H]2[C@@H]3CC=C4C[C@@H](O)CC[C@]4(C)[C@H]3CC[C@]12C
inactive: Potency [1] | Potency [2] | outcome [3] | Potency [4] | Potency [19] | activity change, positive = activation ([20]; at 42.5 µM (top of the series)) -14.3% | activity change, positive = activation ([20]; at 92.4 µM (top of the series)) -23.4% | Potency [5] | Potency [17] | Potency [6] | Potency [7] | Potency [8] | Potency [9] | Potency [10] | max response [11] -23.7% | Potency [12] | Potency [13] | Potency [14] | Potency [15] | Potency [16]

CCCCCCC(C)O (stereo not given)
inactive: Potency [1] | Potency [2] | outcome [3] | Potency [4] | Potency [5] | Potency [17] | Potency [6] | Potency [7] | Potency [8] | Potency [9] | Potency [10] | max response [11] 1.85% and 4.03% | Potency [12] | Potency [13] | Potency [14] | Potency [16]

CCCCCC=O
inactive: Potency [1] | Potency [2] | outcome [3] | Potency [4] | Potency [19] | activity change, positive = activation ([20]; at 92.4 µM (top of the series)) 8.48% and 5.45% | Potency [5] | Potency [17] | Potency [6] | Potency [7] | Potency [8] | Potency [9] | max response [11] -0.468% and 7.09% | Potency [12] | Potency [13] | Potency [14] | Potency [15] | Potency [16] | Potency [18]

CC1(C)O[C@@H]2C[C@H]3[C@@H]4C[C@H](F)C5=CC(=O)C=C[C@]5(C)[C@@]4(F)[C@@H](O)C[C@]3(C)[C@]2(C(=O)CO)O1
inactive: Potency [1] | Potency [2] | outcome [3] | Potency [4] | Potency [5] | Potency [17] | Potency [6] | Potency [7] | Potency [8] | Potency [9] | Potency [10] | max response [11] -29.2% and -4.18% | Potency [12] | Potency [13] | Potency [14] | Potency [15] | Potency [16]

C=CN1CCCC1=O
inactive: Potency [1] | Potency [2] | outcome [3] | Potency [4] | Potency [5] | Potency [17] | Potency [6] | Potency [7] | Potency [8] | Potency [9] | max response [11] 0.332% and -7.88% | Potency [12] | Potency [13] | Potency [14] | Potency [15] | Potency [16]
